Assay results taken from PubChem BioAssay (Tox21).
Inconclusive results are not listed. The source made the active and inactive calls. Unless noted, the call rests on the fitted dose curve; in most records, active means well fitted curve in the direction sought with a large enough effect in the repeat runs; inconclusive means weak or mixed curves; inactive means no such curve, though single readings can be large; an effect the other way counts as inactive or inconclusive.

Key:
[1] = qHTS assay to identify small molecule antagonists of the estrogen related receptor (ERR) signaling pathway - cell viability counter screen (AID 1224818);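 further: series mostly up to about 46 µM; viability measured after 17.5 h of compound exposure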
In short: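 In the same ERR cell assay, compound-treated wells (17.5 h, 37 C) were multiplexed with a fluorogenic viability reagent, CellTiter-Fluor, read after 30 min to flag cytotoxic substances.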

[2] = qHTS assay to identify small molecule antagonists of the estrogen related receptor (ERR) signaling pathway (AID 1224819;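 further: luminescence from an ERR-driven luciferase reporter measured with One-Glo reagent; series mostly up to about 46 µM; nearly all actives have a fitted effect of over 50% in size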)
In short: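 qHTS in ERR cells, 2,000/well, 1536 format. Cpd (DMSO) added after 6 h settle, 18 h 37 C. One-Glo luminescence, 30 min RT.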

[3] = qHTS assay to identify small molecule agonists of the estrogen related receptor (ERR) signaling pathway (AID 1224820)
In short: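 Cells: ERR line from NTP, 2,000/well. Pre-incubation 6 h, 37 C/5% CO2. Compound (DMSO) pin transfer, 18 h 37 C. One-Glo, 30 min RT, luminescence.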

[4] = test system: estrogen-related receptor alpha (ERRalpha) with PGC-1alpha coactivator, human; experiment: qHTS assay to identify small molecule antagonists of the estrogen related receptor signaling pathway with the pleiotropic PPARgamma coactivator (PGC) (AID 1224821; calls by dose curve;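 further: series mostly up to about 46 µM; lower luminescence signal means antagonism of PGC/ERR signalling; nearly all actives have a fitted effect of over 50% in size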)
In short: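 Luminescent read-out (One-Glo, 30 min at room temperature) following 18 h treatment of PGC/ERR cells at 37 C with compounds delivered in DMSO. Cells had settled 6 h at 37 C/5% CO2 before dosing.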

[5] = qHTS assay to identify small molecule antagonists of the estrogen related receptor signaling pathway with the pleiotropic PPARgamma coactivator (PGC) cell viability counter screen (AID 1224822; further: series mostly up to about 46 µM)
In short: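 Compounds in DMSO, with positive and negative controls, were applied to PGC/ERR cells (2,000/well) and left 17.5 h at 37 C before CellTiter-Fluor detection.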

[6] = qHTS assay to identify small molecule agonists of the estrogen related receptor signaling pathway with the pleiotropic PPARgamma coactivator (PGC) (AID 1224823)
In short: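 Steps: plate PGC/ERR cells at 2,000 cells/well; incubate 6 h, 37 C/5% CO2; pin-transfer compounds (DMSO); incubate 18 h, 37 C; add One-Glo; 30 min RT; read luminescence.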

[7] = qHTS assay for small molecule agonists of the p53 signaling pathway (AID 651631; calls by dose curve; further: nearly all actives have a fitted effect of over 15% in size)
In short: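 Read-out is beta-lactamase FRET fluorescence measured 2 h after substrate addition at room temperature, in HCT-116 cells with a p53 response element-driven reporter exposed to compounds for 16 h at 37 °C.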

[8] = qHTS assay for small molecules that induce genotoxicity in human embryonic kidney cells expressing luciferase-tagged ATAD5 (AID 651632); further: nearly all actives have a fitted effect of over 15% in size
In short: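 Reporter cells (HEK293T) express luciferase-tagged ATAD5, a protein that accumulates after DNA damage. Treat 16 hr at 37C/5% CO2, add Amplite, wait 30 min at RT, and read luminescence.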

[9] = qHTS assay for small molecule agonists of the p53 signaling pathway - cell viability (AID 651633; calls by dose curve;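 further: p53RE-bla HCT reporter cells with a stable beta-lactamase p53 reporter; series mostly up to about 83 µM; nearly all actives have a fitted effect of over 30% in size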)
In short: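 p53RE-bla cells were treated with compound for 16 hours at 37 C. Cytotoxicity was then measured as CellTiter-Glo luminescence after 30 min at room temperature.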

[10] = qHTS assay for small molecule disruptors of the mitochondrial membrane potential - cell viability (AID 720634; calls by dose curve;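 further: human HepG2 liver cancer cells; series mostly up to about 83 µM; nearly all actives have a fitted effect of over 20% in size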)
In short: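 Measuring cytotoxicity alongside mitochondrial potential, the screen quantified ATP by luminescence in HepG2 cells after 1 hr compound incubation and a 30 min room-temperature CellTiter-Glo step.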

[11] = qHTS assay for small molecule disruptors of the mitochondrial membrane potential (AID 720635)
In short: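 HepG2 cells exposed to compound 1 hr at 37C, then Mito-MPS dye 30 min. Ratio read of aggregate (540/590 nm) versus monomer (490/535 nm) fluorescence.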

[12] = qHTS assay to test for compound auto fluorescence at 590 nm (red) in HepG2 cells (AID 720674)
In short: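 Fluorescence at 590 nm emission following 540 nm excitation was recorded from HepG2 wells one hour after compound transfer, with DMSO-only wells as vehicle and Rose Bengal sodium equivalency as the scale.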

[13] = qHTS assay to test for compound auto fluorescence at 535 nm (green) in HepG2 cells (AID 720675)
[14] = qHTS assay to test for compound auto fluorescence at 460 nm (blue) in HEK293 cells (AID 720678)
In short: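 Blue read-out at excitation 405 nm and emission 460 nm follows overnight compound exposure of HEK293 cells at 37C in 5% CO2. Activity is given as auto fluorescence equivalency to triamterene.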

[15] = qHTS assay to test for compound auto fluorescence at 590 nm (red) in HEK293 cells (AID 720679)
In short: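 Red channel, Ex/Em 540/590nm; signal expressed as equivalency to Rose Bengal sodium. HEK293, 2,000 cells/well, 10% dialyzed FBS; 23 nL compound pinned after 4-5 hr attachment; overnight 37C/5% CO2 before reading.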

[16] = qHTS assay to test for compound auto fluorescence at 535 nm (green) in HEK293 cells (AID 720680)
[17] = qHTS assay to test for compound auto fluorescence at 460 nm (blue) in HEK293 cell free culture (AID 720681)
In short: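 Compounds were added to cell-free DMEM with 10% FBS and fluorescence read directly. The blue channel used 405 nm excitation and 460 nm emission, with triamterene as the reference fluorophore.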

[18] = qHTS assay to test for compound auto fluorescence at 535 nm (green) in HEK293 cell free culture (AID 720682)
In short: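 Fluorescein serves as the green reference fluorophore; each compound's intrinsic emission at 535 nm (excitation 485 nm) is reported as an equivalent amount of that dye, measured in serum-containing DMEM without cells.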

[19] = qHTS assay to test for compound auto fluorescence at 590 nm (red) in HEK293 cell free culture (AID 720683)
In short: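 Cell-free wells of DMEM with 10% FBS received compound, and intrinsic fluorescence was read at excitation/emission 540/590 nm. Values expressed as equivalence to Rose Bengal sodium.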

[20] = qHTS assay to test for compound auto fluorescence at 590 nm (red) in HepG2 cell free culture (AID 720684)
In short: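 Compound was pinned into wells holding MEM with 10% FBS and no cells, and red fluorescence was read at Ex/Em 540/590 nm. Signal is expressed as auto fluorescence equivalency relative to Rose Bengal sodium.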

[21] = qHTS assay to test for compound auto fluorescence at 460 nm (blue) in HepG2 cell free culture (AID 720685)
In short: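 Compound (23 nL) or DMSO pinned into cell-free MEM with 10% FBS; blue fluorescence read at 405/460 nm excitation/emission, expressed as auto-fluorescence equivalency to triamterene.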

[22] = qHTS assay to test for compound auto fluorescence at 535 nm (green) in HepG2 cell free culture (AID 720686)
[23] = qHTS assay to test for compound auto fluorescence at 460 nm (blue) in HepG2 cells (AID 720687)
In short: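 HepG2 cells in MEM with 10% FBS, attached overnight at 37 C, were exposed to compound or DMSO for 1 hr at 37 C, 5% CO2. Blue fluorescence was read at 405/460 nm, with triamterene as reference fluorophore.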

[24] = target: Glucocorticoid receptor (Homo sapiens) (UniProt P04150); experiment: qHTS assay to identify small molecule agonists of the glucocorticoid receptor (GR) signaling pathway (AID 720691; active means well fitted activation curve with a large enough effect in the signal ratio in the repeat runs, not every such curve was filed as active; the % refers to the signal ratio)
Chain of Glucocorticoid receptor (Homo sapiens) (P04150 whole entry, looked up): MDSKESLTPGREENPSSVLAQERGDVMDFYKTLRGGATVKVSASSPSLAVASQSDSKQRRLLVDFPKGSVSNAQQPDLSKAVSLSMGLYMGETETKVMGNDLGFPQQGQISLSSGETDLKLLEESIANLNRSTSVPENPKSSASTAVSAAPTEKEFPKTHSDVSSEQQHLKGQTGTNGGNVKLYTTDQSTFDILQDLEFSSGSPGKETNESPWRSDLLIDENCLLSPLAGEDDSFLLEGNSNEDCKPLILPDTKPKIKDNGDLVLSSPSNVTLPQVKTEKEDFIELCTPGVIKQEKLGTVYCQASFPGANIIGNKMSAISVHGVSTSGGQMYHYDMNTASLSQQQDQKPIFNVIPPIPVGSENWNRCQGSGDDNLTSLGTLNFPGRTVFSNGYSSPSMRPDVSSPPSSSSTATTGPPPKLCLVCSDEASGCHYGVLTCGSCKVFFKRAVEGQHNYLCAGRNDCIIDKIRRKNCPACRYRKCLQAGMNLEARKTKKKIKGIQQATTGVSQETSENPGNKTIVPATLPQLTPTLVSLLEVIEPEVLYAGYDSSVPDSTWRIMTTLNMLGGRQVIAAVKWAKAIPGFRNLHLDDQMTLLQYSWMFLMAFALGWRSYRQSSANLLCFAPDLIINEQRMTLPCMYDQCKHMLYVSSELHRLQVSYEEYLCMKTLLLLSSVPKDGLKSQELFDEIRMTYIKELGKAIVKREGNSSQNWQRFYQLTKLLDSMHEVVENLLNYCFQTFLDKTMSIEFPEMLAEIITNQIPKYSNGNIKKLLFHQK
In short: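 Reporter read-out: fluorescence intensity following 2 h room-temperature LiveBLAzer B/G FRET substrate loading. Prior step: GR-bla HeLa cells held 4 h, then treated 18 h at 37 C.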

[25] = target: Glucocorticoid receptor (Homo sapiens) (UniProt P04150); experiment: qHTS assay to identify small molecule antagonists of the glucocorticoid receptor (GR) signaling pathway (AID 720692; active means well fitted inhibition curve with a large enough effect in the signal ratio in the repeat runs, not every such curve was filed as active; the % refers to the signal ratio)
In short: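 Dexamethasone (5 nM final) stimulated a stably integrated GRE-beta-lactamase reporter in HeLa cells during 18 h co-incubation with compounds; signal was quantified as fluorescence intensity of B/G FRET substrate after 2 h.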

[26] = qHTS assay to identify small molecule antagonists of the glucocorticoid receptor (GR) signaling pathway - cell viability counter screen (AID 720693); further: nearly all actives have a fitted effect of over 55% in size
[27] = qHTS assay for identifying genotoxic compounds that show differential cytotoxicity against isogenic chicken DT40 cell lines with known DNA damage response pathways - Rev3 mutant cell line (AID 743014); further: nearly all actives have a fitted effect of over 55% in size
[28] = qHTS assay for identifying genotoxic compounds that show differential cytotoxicity against isogenic chicken DT40 cell lines with known DNA damage response pathways - Rad54/Ku70 mutant cell line (AID 743015); further: nearly all actives have a fitted effect of over 60% in size
[29] = qHTS assay to identify small molecule antagonists of the androgen receptor (AR) signaling pathway - cell viability counter screen (AID 743033; further: nearly all actives have a fitted effect of over 45% in size)
[30] = qHTS assay to identify small molecule antagonists of the androgen receptor (AR) signaling pathway using the MDA cell line - cell viability counter screen (AID 743041; further: nearly all actives have a fitted effect of over 45% in size)
In short: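 MDA-kb2 AR-luc cells (MMTV-luciferase, AR/GR responsive) treated with compounds plus R1881 agonist for 16 h at 37C. CellTiter-Fluor added at 15.5 h; fluorescence read after 30 min in the same wells.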

[31] = qHTS assay to identify small molecule antagonists of the thyroid receptor (TR) signaling pathway - cell viability counter screen (AID 743064); further: nearly all actives have a fitted effect of over 50% in size
In short: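 Fluorescence from CellTiter-Fluor, added after 23.5 h exposure at 37 °C, reported viability of GH3.TRE-Luc cells co-treated with compound and 1 nM T3. Measured in the same wells as the luciferase TR readout.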

[32] = qHTS assay to identify small molecule antagonists of the thyroid receptor (TR) signaling pathway (AID 743065); further: series mostly up to about 70 µM; nearly all actives have a fitted effect of over 55% in size
In short: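 GH3.TRE-Luc rat pituitary cells (two TREs driving luciferase) were dosed with compound, then stimulated with 1 nM T3 (final) for 23.5 h at 37 C. ONE-Glo luminescence was the read-out, with CellTiter-Fluor fluorescence as the cytotoxicity counter-screen.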

[33] = test system: thyroid hormone receptor (rat, GH3 cells); experiment: qHTS assay to identify small molecule agonists of the thyroid receptor (TR) signaling pathway (AID 743066; calls by dose curve)
[34] = target: Estrogen receptor (Homo sapiens) (UniProt P03372); experiment: qHTS assay to identify small molecule antagonists of the estrogen receptor alpha (ER-alpha) signaling pathway (AID 743069; active means well fitted curve in the direction sought with a large enough effect in the signal ratio in the repeat runs, not every such curve was filed as active; the % refers to the signal ratio)
Chain of Estrogen receptor (Homo sapiens) (P03372 whole entry, looked up): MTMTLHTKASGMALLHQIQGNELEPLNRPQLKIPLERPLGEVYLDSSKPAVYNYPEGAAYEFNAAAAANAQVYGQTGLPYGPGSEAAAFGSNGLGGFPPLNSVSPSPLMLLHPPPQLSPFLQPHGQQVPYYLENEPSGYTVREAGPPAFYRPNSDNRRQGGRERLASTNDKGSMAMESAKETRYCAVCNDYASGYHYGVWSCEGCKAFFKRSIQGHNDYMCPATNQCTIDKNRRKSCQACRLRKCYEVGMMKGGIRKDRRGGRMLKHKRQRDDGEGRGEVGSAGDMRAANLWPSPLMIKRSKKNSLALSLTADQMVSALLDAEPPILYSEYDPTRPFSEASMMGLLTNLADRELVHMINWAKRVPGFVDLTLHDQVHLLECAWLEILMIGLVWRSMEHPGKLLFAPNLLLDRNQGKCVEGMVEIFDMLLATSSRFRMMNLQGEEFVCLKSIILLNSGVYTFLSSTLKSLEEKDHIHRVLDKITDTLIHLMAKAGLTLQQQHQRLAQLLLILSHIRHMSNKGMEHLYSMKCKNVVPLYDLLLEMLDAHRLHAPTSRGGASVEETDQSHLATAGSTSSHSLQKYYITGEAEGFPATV
In short: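 HEK293 ER-alpha-UAS-bla GripTite cells, held overnight in 2% charcoal-stripped FBS, 5,000 cells/well, preincubated 4 h, then compound plus 17beta-estradiol for 18 h at 37C. Beta-lactamase read by LiveBLAzer B/G FRET substrate, 2 h at room temperature.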

[35] = target: Estrogen receptor (Homo sapiens) (UniProt P03372); experiment: qHTS assay to identify small molecule agonists of the estrogen receptor alpha (ER-alpha) signaling pathway (AID 743075; calls by dose curve)
[36] = target: Estrogen receptor (Homo sapiens) (UniProt P03372); experiment: qHTS assay to identify small molecule agonists of the estrogen receptor alpha (ER-alpha) signaling pathway using the BG1 cell line (AID 743079); further: nearly all actives have a fitted effect of over 20% in size
[37] = qHTS assay to identify small molecule antagonists of the estrogen receptor alpha (ER-alpha) signaling pathway using the BG1 cell line (AID 743080; calls by dose curve;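 further: BG1 cells stimulated with 17beta-estradiol alongside compound; series mostly up to about 70 µM; nearly all actives have a fitted effect of over 25% in size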)
In short: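 Luminescence from a 4×ERE-luciferase reporter in BG1-Luc-4E2 cells served as read-out. Cells, pre-cultured 5 days in stripped-serum phenol-red-free medium, were exposed to compound with 17beta-estradiol co-stimulation for 21.5 h at 37 C.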

[38] = qHTS assay to identify small molecule antagonists of the estrogen receptor alpha (ER-alpha) signaling pathway using the BG1 cell line - cell viability counter screen (AID 743081);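 further: compound given together with 17beta-estradiol as the ER stimulus; series mostly up to about 70 µM; nearly all actives have a fitted effect of over 45% in size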
Aromatase (Homo sapiens) = Aromatase (Homo sapiens) (UniProt P11511); experiment: qHTS assay to identify aromatase inhibitors (AID 743083); further: series mostly up to about 70 µM; nearly all actives have a fitted effect of over 55% in size
Chain of Aromatase (Homo sapiens) (P11511 whole entry, looked up): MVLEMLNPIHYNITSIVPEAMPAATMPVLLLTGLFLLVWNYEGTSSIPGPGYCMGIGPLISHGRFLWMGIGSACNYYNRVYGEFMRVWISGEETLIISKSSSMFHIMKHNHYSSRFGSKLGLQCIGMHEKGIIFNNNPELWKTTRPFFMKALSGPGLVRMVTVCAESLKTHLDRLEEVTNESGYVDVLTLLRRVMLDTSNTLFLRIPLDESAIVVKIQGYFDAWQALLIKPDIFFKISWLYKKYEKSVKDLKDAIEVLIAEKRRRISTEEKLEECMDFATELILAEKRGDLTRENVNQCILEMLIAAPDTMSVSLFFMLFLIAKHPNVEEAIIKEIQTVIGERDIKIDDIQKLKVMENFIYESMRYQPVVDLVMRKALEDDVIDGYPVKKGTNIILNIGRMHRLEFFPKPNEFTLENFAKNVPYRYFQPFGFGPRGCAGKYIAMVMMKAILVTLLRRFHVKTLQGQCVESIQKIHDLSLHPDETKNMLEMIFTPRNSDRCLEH

[39] = qHTS assay to identify aromatase inhibitors - cell viability counter screen (AID 743084)
[40] = target: Aryl hydrocarbon receptor (Homo sapiens) (UniProt P35869); experiment: qHTS assay to identify small molecule that activate the aryl hydrocarbon receptor (AhR) signaling pathway (AID 743085);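 further: HG2L7.5c1 human HepG2 liver cells with stably integrated DRE-driven firefly reporter; series mostly up to about 70 µM; nearly all actives have a fitted effect of over 15% in size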
Chain of Aryl hydrocarbon receptor (Homo sapiens) (P35869 whole entry, looked up): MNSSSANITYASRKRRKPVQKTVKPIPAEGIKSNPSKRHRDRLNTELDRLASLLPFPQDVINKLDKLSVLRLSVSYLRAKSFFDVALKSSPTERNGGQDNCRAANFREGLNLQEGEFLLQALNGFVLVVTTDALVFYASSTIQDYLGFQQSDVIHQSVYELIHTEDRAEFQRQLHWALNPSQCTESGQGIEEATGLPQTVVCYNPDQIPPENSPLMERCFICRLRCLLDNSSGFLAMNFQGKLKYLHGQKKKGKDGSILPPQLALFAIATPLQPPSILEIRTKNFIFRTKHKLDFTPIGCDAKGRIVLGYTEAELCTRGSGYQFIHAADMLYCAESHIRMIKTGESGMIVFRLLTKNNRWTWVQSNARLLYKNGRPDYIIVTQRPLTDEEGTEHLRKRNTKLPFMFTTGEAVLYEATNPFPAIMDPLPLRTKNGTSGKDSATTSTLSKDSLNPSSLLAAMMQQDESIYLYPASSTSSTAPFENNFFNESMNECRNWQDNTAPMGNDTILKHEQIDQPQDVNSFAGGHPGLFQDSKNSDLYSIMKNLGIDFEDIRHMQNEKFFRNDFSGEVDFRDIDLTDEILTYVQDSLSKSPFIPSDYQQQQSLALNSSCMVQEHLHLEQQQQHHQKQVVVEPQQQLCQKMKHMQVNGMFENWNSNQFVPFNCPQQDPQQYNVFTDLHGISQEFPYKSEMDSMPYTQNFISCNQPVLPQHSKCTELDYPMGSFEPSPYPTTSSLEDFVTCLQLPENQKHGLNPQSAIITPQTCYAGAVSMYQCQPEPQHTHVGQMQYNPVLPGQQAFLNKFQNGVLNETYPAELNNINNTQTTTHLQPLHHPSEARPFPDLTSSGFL
In short: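 Cell line HG2L7.5c1 (human hepatoma, 20× DRE-luc). Plated, 5 h 37C, compound/DMSO added, 24 h 37C. CellTiter-Fluor 30 min 37C → fluorescence; then ONE-Glo 30 min RT → luminescence.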

[41] = qHTS assay to identify small molecule that activate the aryl hydrocarbon receptor (AhR) signaling pathway - cell viability counter screen (AID 743086);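 further: HepG2 liver cells carrying the AhR DRE luciferase reporter; series mostly up to about 70 µM; nearly all actives have a fitted effect of over 45% in size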
In short: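 HepG2-AhR-luc (HG2L7.5c1) cells, 4000/well, treated 24 h at 37 C with compound; viability measured as CellTiter-Fluor fluorescence after 30 min in the same wells as the luciferase read.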

[42] = target: Peroxisome proliferator-activated receptor gamma (Homo sapiens) (UniProt P37231); experiment: qHTS assay to identify small molecule agonists of the peroxisome proliferator-activated receptor gamma (PPARg) signaling pathway (AID 743094; active means well fitted activation curve with a large enough effect in the signal ratio in the repeat runs, not every such curve was filed as active; the % refers to the signal ratio)
Chain of Peroxisome proliferator-activated receptor gamma (Homo sapiens) (P37231 whole entry, looked up): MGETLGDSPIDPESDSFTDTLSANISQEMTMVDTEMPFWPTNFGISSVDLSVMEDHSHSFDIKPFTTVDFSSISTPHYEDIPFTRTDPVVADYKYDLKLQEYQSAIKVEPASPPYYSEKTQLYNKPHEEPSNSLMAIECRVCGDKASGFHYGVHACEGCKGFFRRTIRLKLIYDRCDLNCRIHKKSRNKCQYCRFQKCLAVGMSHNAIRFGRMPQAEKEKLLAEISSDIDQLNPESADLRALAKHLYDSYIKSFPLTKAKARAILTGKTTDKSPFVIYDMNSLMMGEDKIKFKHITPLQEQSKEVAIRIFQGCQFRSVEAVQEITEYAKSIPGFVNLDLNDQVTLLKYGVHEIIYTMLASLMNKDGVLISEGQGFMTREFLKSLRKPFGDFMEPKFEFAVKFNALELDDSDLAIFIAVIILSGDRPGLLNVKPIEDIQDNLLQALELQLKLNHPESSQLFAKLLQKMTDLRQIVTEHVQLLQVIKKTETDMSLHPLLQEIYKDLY
In short: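 Following 5 h plating at 37C, PPARg-bla HEK293H cells receive compound or DMSO for 17 h; fluorescence intensity is recorded after LiveBLAzer B/G loading for 1 h at room temperature.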

[43] = qHTS assay to identify small molecule phospholipidosis (PLD) inducers (AID 1259344; active means well fitted curve in the direction sought with a large enough effect; an effect the other way counts as inactive or inconclusive)
In short: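 HepG2 cells, 900/well, treated with compound plus LipidTOX Red for 24 h at 37 C; amiodarone positive and DMSO negative controls. Fixed with paraformaldehyde/Hoechst, then high-content imaging scored LipidTOX pit count and integrated intensity per well and per cell.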

[44] = target: Nuclear receptor subfamily 1 group I member 2 (Homo sapiens) (UniProt O75469); experiment: CYP3A4 induction through human pregnane X receptor (PXR) by small molecules, qHTS assay (AID 1346984); further: nearly all actives have a fitted effect of over 40% in size
In short: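 qHTS, concentration-response format: HepG2 DPX-2 line, PXR/CYP3A4-luc. Exposure 24 h, 37C. Substrate Luciferin-IPA 3uM final, 3 h. Detection One-Glo, 30 min RT.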

[45] = target: Nuclear receptor subfamily 1 group I member 2 (Homo sapiens) (UniProt O75469); experiment: Human pregnane X receptor (PXR) activation by small molecules, qHTS assay (AID 1346985); further: nearly all actives have a fitted effect of over 40% in size
In short: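 DPX-2 cells (HepG2 co-transfected with a PXR response element and a CYP3A4-promoter luciferase construct) were seeded at 2,000 per well, rested 5 hr at 37C, then exposed to DMSO-dissolved compounds for 24 hr. Activation was read as luciferase luminescence.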

Measured: Potency

CC(C)NP(=O)(NC(C)C)OP(=O)(NC(C)C)NC(C)C
inactive: [1] | [2] | [3] | [4] | [5] | [6]

NCC(CP(=O)(O)O)c1ccc(Cl)cc1 (stereo not drawn)
inactive: [1] | [2] | [3] | [4] | [5] | [6]

CCCN1CCC[C@H](c2cccc(O)c2)C1
inactive: all assays above
